Unmarked numbers belong to inactive results. Cut-off read from the data, not from the text of the source: active = potency below about 10 µM; inactive = the rest.
molecular target: Lysosomal acid glucosylceramidase (Homo sapiens) (UniProt P04062); test: Glucocerebrosidase-p2 (AID 348); details: purified GBA, blue fluorogenic substrate, 40 min
From the text: Beta-glucocerebrosidase catalyzes the hydrolysis of beta-glucocerebroside to glucose and ceramide. The inherited deficiency of beta-glucocerebrosidase results in Gaucher disease, which is characterized by a wide variety of symptoms including hepatosplenomegaly, anemia, thrombocytopenia, bony lesions and bone marrow infiltration with characteristic storage cells, known as Gaucher cells. There are also forms of the disorder affecting the central nervous system. Patients with the same genotypes can manifest with diverse clinical presentations and it is believed that improper folding and trafficking of beta-glucocerbrosidase may contribute to the phenotypes observed.
Low molecular weight molecules, acting as chaperones, may potentially restore trafficking of misfolded beta-glucocerebrosidase from the endoplasmic reticulum to the lysosomes, thereby enhancing functional lysosomal beta-glucocerebrosidase activity.
Using normal beta-glucocerebrosidase, an assay was developed to screen for small molecule inhibitors that could potentially act as molecular chaperones on the mutant forms [developed with NIH investigator Dr. Ellen Sidransky#s laboratory]. Two pro-fluorescent substrates were chosen for two screens against a small molecule library. One beta-glucocerebrosidase assay used Resorufin beta-D-Glucopyranoside (Marker Gene Technology Inc.), generating a red fluorescent product. The second assay used […] fluorescent product. The Km for the Resorufin beta-D-Glucopyranoside and Fluorescein di-beta-D-Glucopyranoside were determined to be 71.2 uM and 855 uM, respectively. The IC50 values of Conduritol B Epoxide, a known glucocerebrosidase inhibitor, were determined to be 87.5 uM and 117 uM, respectively. The use of two difference pro-fluorescent substrates in the screens helped to eliminate false positives. All compounds were screened in a titration series resulting in AC50s (e.g., IC50s or EC50s). Data normalization and AC50 calculations were accomplished using GeneData software.
NCGC Assay Protocol Summary
Both enzyme and substrate were diluted in buffer composed of 50mM citric acid/KH2PO4, 10mM sodium taurocholate and 0.01% tween-20 at pH 5.9. The final concentration of the enzyme was 0.2 nM in both assays. The compound library was titrated in 7 to 15 concentrations for the primary screens with a final concentration ranging from 0.6 nM to 50 uM. This particular assay protocol is for the "blue" substrate, and it was performed in 1536-well plate format as follows:
Blue fluorescence substrate assay:
1 uL substrate (final concentration of 80 uM)
Incubate at room temperature (RT) for 40 minutes
3 uL stop solution (1 M NaOH and 1 M glycine in water)
Read the plate in Viewlux plate reader (Ex=365(10) and Em=440(10)).
Potency is the fitted concentration of half-maximal effect.

Sequence of Lysosomal acid glucosylceramidase (Homo sapiens) (P04062 whole entry, looked up): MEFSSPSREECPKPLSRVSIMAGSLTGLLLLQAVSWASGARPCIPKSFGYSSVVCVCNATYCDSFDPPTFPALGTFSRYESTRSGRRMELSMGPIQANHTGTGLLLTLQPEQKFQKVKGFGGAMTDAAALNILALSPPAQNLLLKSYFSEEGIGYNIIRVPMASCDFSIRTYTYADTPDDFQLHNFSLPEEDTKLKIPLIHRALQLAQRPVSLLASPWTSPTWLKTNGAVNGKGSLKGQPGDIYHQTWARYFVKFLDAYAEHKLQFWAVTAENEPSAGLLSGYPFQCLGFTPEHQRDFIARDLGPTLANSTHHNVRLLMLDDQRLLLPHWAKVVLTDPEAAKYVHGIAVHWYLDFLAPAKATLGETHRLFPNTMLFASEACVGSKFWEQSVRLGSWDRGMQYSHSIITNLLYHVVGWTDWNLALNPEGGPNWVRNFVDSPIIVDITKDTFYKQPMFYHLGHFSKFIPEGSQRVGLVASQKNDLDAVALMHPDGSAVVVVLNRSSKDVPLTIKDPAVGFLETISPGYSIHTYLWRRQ

| Compound | Potency [µM] |
| --- | --- |
| c1ccc(N2CC3(CCNCC3)C2)nc1 | > 11.4 |
| O=C(c1ccncc1)N1CCC[C@@]2(CCN(Cc3nccs3)C2)C1 | > 11.4 |
| Cc1ccccc1-c1cncnc1NCCc1cnc[nH]1 | > 11.4 |
| O=C1NC(=S)NC(=O)C1=Cc1cccc2cc3ccccc3cc12 | > 11.4 |
| O=C(c1ccco1)N1CCC2(CC1)CN(Cc1ccncc1)C2 | > 11.4 |
| O=C(Oc1ccccc1)N1CCC2(CC1)CCN(C(c1ccccc1)c1ccccc1)CC2 | > 11.4 |
| COc1ccc(NC(=O)N2CC[C@@]3(CCCN(C(=O)Oc4ccccc4)C3)C2)cc1 | > 11.4 |
| O=C(Nc1ccccc1)N1CCC2(CC1)CCN(C(=O)Oc1ccccc1)CC2 | > 11.4 |
| O=C(Oc1ccccc1)N1CCC2(CC1)CN(C(c1ccccc1)c1ccccc1)C2 | > 11.4 |
| COc1ccccc1CN1CC[C@@]2(CCCN(C(=O)Oc3ccccc3)C2)C1 | > 11.4 |
| CC(C)NC(=O)N1CCCC2(CCN(C(=O)Oc3ccccc3)CC2)C1 | > 11.4 |
| CN1CCCC2(CCN(C(=O)c3ccco3)CC2)C1 | > 11.4 |
| COCC(=O)N1CCC2(CCCN(Cc3ccncc3)C2)CC1 | > 11.4 |
| c1ccc(N2CCC3(CCNCC3)CC2)nc1 | > 11.4 |
| O=C(Nc1cccc(F)c1)N1CC[C@@]2(CCCN(C(=O)Oc3ccccc3)C2)C1 | > 11.4 |
| N#Cc1ccc(CN2CC[C@@]3(CCCN(C(=O)Oc4ccccc4)C3)C2)cc1 | > 11.4 |
| CC(C)c1ccc(C(c2c(O)c3ccccc3oc2=O)c2c(O)c3ccccc3oc2=O)cc1 | > 11.4 |
| CN1CCC2(CC1)CCN(C(=O)c1ccco1)CC2 | > 11.4 |
| COc1ccc(NC(=O)N2CC3(CCN(C(=O)Oc4ccccc4)CC3)C2)cc1 | > 11.4 |
| O=C(c1ccncc1)N1CCC2(CC1)CN(Cc1ccccc1)C2 | > 11.4 |

| Compound | Potency [µM] |
| --- | --- |
| Cc1noc(C)c1C(=O)N1CCC2(CCCN(CC(C)C)C2)CC1 | > 11.4 |
| CN1CCCC2(CCN(C(=O)Oc3ccccc3)CC2)C1 | > 11.4 |
| N#Cc1cccc(NC(=O)N2CC[C@@]3(CCCN(C(=O)Oc4ccccc4)C3)C2)c1 | > 11.4 |
| O=C(Oc1ccccc1)N1CCC2(CCCN(Cc3ccccc3)C2)CC1 | > 11.4 |
| CS(=O)(=O)N1CCC2(CCCN(Cc3ccncc3)C2)CC1 | > 11.4 |
| O=C(Nc1cccc(F)c1)N1CC2(CCNCC2)C1 | > 11.4 |
| O=C(Oc1ccccc1)N1CCC[C@@]2(CCN(Cc3ccccc3)C2)C1 | > 11.4 |
| O=C(Nc1ccccc1)N1CC2(CCN(C(=O)Oc3ccccc3)CC2)C1 | > 11.4 |
| c1ccc(CN2CCC3(CCNCC3)CC2)cc1 | > 11.4 |
| c1ccc(N2CCCC3(CCNCC3)C2)nc1 | > 11.4 |
| CC(C)NC(=O)N1CCC2(CC1)CCN(C(=O)Oc1ccccc1)CC2 | > 11.4 |
| O=C(Nc1ccccc1)N1CC[C@@]2(CCCN(C(=O)Oc3ccccc3)C2)C1 | > 11.4 |
| CC(C)CN1CCC2(CC1)CCN(C(=O)Oc1ccccc1)CC2 | > 11.4 |
| CC(C)CN1CCCC2(CCN(C(=O)c3ccncc3)CC2)C1 | > 11.4 |
| O=C(Oc1ccccc1)N1CCC2(CCN(Cc3ccncc3)CC2)CC1 | > 11.4 |
| O=C(Nc1cccc(F)c1)N1CCCC2(CCN(C(=O)Oc3ccccc3)CC2)C1 | > 11.4 |
| O=C(Oc1ccccc1)N1CCC2(CC1)CN(Cc1ccncc1)C2 | > 11.4 |
| CC(C)CN1CC2(CCN(C(=O)c3ccncc3)CC2)C1 | > 11.4 |
| Cc1noc(C)c1C(=O)N1CCC[C@@]2(CCN(CC(C)C)C2)C1 | > 11.4 |
| c1csc(CN2CC[C@@]3(CCCNC3)C2)n1 | > 11.4 |
